Bioassay records: PubChem BioAssay, several laboratories
The list is not random: actives were taken first. Their share in the collection is about 1.8%.
PrP UTR inh: suppresses PrP 5' UTR mRNA reporter expression. cell-based PrP 5' UTR mRNA reporter, plate reader. inhibition, % (concentration not given with the values). 0.35% of 340,000 active; in the data active = inhibition above about 52%; note: 0 = median of the neutral control wells
PrPC surface inh: inhibitors of human cell surface prion protein PrPC. AID 720596. 0.43% of 370,000 active. TR-FRET read-out. inhibition, % at 13.8 µM; in the data active = inhibition above about 24%; note: 0% = median of the test wells and 100% = reference compound wells
MazEF act: increases E. coli MazEF RNase cleavage of RNA; P0AE70; FAM/BHQ RNA-DNA oligo cleavage fluorescence, 5 h; activation, % at 20 µM; 0.32% of 350,000 active; AID 504720; in the data active = activation above about 50%
Target sequence (P0AE70 whole entry, looked up): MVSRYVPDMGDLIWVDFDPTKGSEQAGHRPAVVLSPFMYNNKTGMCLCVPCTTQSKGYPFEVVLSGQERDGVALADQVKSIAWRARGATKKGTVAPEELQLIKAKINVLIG
PfHsp40 rescue: restores yeast growth despite PfHsp40 toxicity | growth rescue, % at 12.5 µM | 0.68% of 340,000 active | AID 504582 | S. cerevisiae expressing PfHsp40, growth rescue, ATP luminescence; in the data active = growth rescue above about 28%, passing the limit was not always enough;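 note: yeast W303a lacking pdr1 and pdr3 grown in galactose medium; growth measured after three days at 30 °C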
SSB-PriA inh: blocks PriA binding to SSB C-terminal tail | AlphaScreen SSBct-PriA binding, biotinylated peptide | 0.6% of 430,000 active | AID 1272365 | inhibition, % at 33 µM; in the data active = inhibition mostly above about 37%, no sharp cut-off; inactive = mostly below about 20%;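 note: plate controls were negative control peptide for no effect and reference peptide for full effect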
Starred values were filed as active, the others as inactive; nt = no result shown; ! = a repeat was not active.

SMILES	PrP UTR inh	PrPC surface inh	MazEF act	PfHsp40 rescue	SSB-PriA inh
N#Cc1nc(COc2ccc(Br)cc2)oc1N1CCCCC1	nt	nt	nt	nt	104*
COC(=O)c1sc2cccc(F)c2c1S(=O)(=O)NCc1cccnc1	nt	nt	nt	nt	52*
COc1cc(SC)ccc1C(=O)Nc1ccc(C)cc1	-67	-9	1	147*	-15
COC(=O)[C@]12C[C@H](CC(=O)N3CCN(C(=O)c4ccco4)CC3)C(=O)N(CCC3=CCCCC3)C1=C[C@H](C(C)C)O[C@@H]2C1CC1	nt	0	nt	nt	nt
O=C(Nc1ccc(Nc2ccc(-n3cccn3)nn2)cc1)c1cccc(Br)c1	nt	nt	nt	nt	-21
COCCCn1c(=C(C#N)C(=O)NCCOC)s/c(=C/c2ccccc2OC(F)F)c1=O	nt	nt	nt	nt	-3
COc1ccc(C(C)(O)c2nc(-c3cccc(C(C)C)c3)cs2)cc1 (stereo not given)	nt	0	nt	nt	nt
Cc1ccc(N=Nc2ccc3ccccc3c2O)cc1	37	-10	22	1	-5
COc1ccc(N=Nc2cc(C)c(O)c(CN3CCCCC3)c2)cc1	-23	-3	-4	1	54*
Cc1ccc(S(=O)(=O)NCC(=O)NCC(=O)OCC(=O)NC(=O)NC(C)(C)C)cc1C	-37	4	6	0	-4
CC(C)N1CCN(Cc2cc3c(cc2Cl)OCO3)CC1CCO (stereo not given)	-16	0	83*	-2	-3
CCC(C)C(N)C(=O)NC(CCC(=O)OCc1ccccc1)C(N)=O (stereo not given)	-19	-4	68*	-1	-10
Cc1ccc2nc3sc(C(=O)NCc4ccco4)c(N)c3cc2c1	-86	-11	82*	5	1
O=C(Nc1ccc2c(c1)OCCO2)c1cnn(-c2ccccc2)n1	-35	-3	5	2	-10
Nn1c(Cc2cccc3ccccc23)nnc1SCC(=O)NCC1CCCO1 (stereo not given)	0	0	-3	0	52*
C1=Nc2c(NCc3ccccc3)ncnc2Oc2ccccc21	-7	6	-1	1	-7
O=C(Nc1cccnc1)c1ccc2ccccc2c1O	-72	7	12	173*	-4
O=C(NN=Cc1sc(N2CCOCC2)nc1-c1ccccc1)c1ccccc1O	nt	nt	nt	nt	-9
CCc1nnc(NC(=O)CSc2nc3cc4c(cc3cc2C)OCCO4)s1	-16	-5	55*	-1	-17
COc1cccc(C(=O)N2CCC(CSC3=NCCS3)CC2)c1OC	nt	nt	nt	nt	-10
COc1ccc(N2CC(C(=O)N3CCN(S(=O)(=O)c4ccc(F)c(F)c4)CC3)CC2=O)c(OC)c1 (stereo not given)	-15	1	-3	0	-2
CCN1C(=O)N(CC)C2NC(=S)NC21 (stereo not given)	-32	-4	3	-1	-7
COc1ccccc1N=c1oc2c(OC)cccc2cc1C(=O)NCc1ccco1	-21	nt	69*	1	-6
C[C@H](CO)N1C[C@H](C)[C@H](CN(C)S(C)(=O)=O)OCc2cnnn2CCCC1=O	nt	2	68*	nt	nt
COc1ccc(C(=O)COC(=O)CN2CC(=O)Oc3ccccc32)cc1Br	-5	-2	2	0	80*
SMILES	PrP UTR inh	PrPC surface inh	MazEF act	PfHsp40 rescue	SSB-PriA inh
CCCCNc1c(-c2ccc(SC3CCCCC3)c(OC)c2)nc2ccc(C)cn12	-11	4	2	174*	21
COc1ccc(-c2nc3ccc(C)cn3c2NCc2ccccc2)cc1SC1CCCCC1	4	nt	-4	0	-1
Cc1cc(C)nc(-n2nc(C)cc2NC(=O)CNC(C)c2ccccc2)n1 (stereo not given)	-16	-3	2	0	-8
Cc1c[nH]c2cccc(OCC(CNC(C)(C)C)OC(=O)c3ccccc3)c12 (stereo not given)	-20	0	16	15	49*
COc1ccccc1C1=NC(c2ccc(C)cc2)N=C1C (stereo not given)	-13	2	2	0	-19
O=C(CSc1cccc2cccnc12)NN=Cc1ccncc1	nt	nt	nt	nt	4
COC(=O)C1=NN(C(=O)c2cccc(Br)c2)C(O)(c2ccc(Cl)cc2)C1 (stereo not given)	3	3	-10	494*	2
COc1ccc(C(=O)C=CNc2ccccn2)cc1	nt	nt	nt	nt	-9
c1ccc(-c2nnc(SCc3nc4ccccc4[nH]3)n2Cc2ccco2)nc1	-37	7	-4	0	88*
C=C1C(=O)[C@]23C[C@H]1CCC2[C@@]1(C)C(C[C@@H]3O)[C@](C)(C(=O)OC)CC[C@@H]1OC(C)=O (stereo not given in full)	nt	68*	nt	nt	nt
CCCS(=O)(=O)NC(=O)C1(C)CCN(C(=O)c2c(F)ccc(C)c2F)C1 (stereo not given)	nt	0	nt	nt	nt
O=C(COc1ccc2ccccc2c1)NNC(=O)c1cnccn1	-14	-4	-4	-1	-14
